# Reference: publication PMC4336329 (PLoS ONE, 2015)
# In all, about 310,000 compounds went through this assay and about 14,000 (4.5%) showed an effect of 50% or more. The effect is printed as a negative number. What follows is part of a selection rich in strong results, with near analogues and random picks from the rest.
# Target: human ether-à-go-go-related gene (hERG) potassium channel (human, UniProt Q12809)
# Assay: primary screen, population patch clamp on CHO cells stably expressing hERG; higher = less effect of the substance
# 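Note: peak tail current of the secondary pulse compared with the same well before compound.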
# Sequence of human ether-à-go-go-related gene (hERG) potassium channel (Q12809 whole entry, looked up): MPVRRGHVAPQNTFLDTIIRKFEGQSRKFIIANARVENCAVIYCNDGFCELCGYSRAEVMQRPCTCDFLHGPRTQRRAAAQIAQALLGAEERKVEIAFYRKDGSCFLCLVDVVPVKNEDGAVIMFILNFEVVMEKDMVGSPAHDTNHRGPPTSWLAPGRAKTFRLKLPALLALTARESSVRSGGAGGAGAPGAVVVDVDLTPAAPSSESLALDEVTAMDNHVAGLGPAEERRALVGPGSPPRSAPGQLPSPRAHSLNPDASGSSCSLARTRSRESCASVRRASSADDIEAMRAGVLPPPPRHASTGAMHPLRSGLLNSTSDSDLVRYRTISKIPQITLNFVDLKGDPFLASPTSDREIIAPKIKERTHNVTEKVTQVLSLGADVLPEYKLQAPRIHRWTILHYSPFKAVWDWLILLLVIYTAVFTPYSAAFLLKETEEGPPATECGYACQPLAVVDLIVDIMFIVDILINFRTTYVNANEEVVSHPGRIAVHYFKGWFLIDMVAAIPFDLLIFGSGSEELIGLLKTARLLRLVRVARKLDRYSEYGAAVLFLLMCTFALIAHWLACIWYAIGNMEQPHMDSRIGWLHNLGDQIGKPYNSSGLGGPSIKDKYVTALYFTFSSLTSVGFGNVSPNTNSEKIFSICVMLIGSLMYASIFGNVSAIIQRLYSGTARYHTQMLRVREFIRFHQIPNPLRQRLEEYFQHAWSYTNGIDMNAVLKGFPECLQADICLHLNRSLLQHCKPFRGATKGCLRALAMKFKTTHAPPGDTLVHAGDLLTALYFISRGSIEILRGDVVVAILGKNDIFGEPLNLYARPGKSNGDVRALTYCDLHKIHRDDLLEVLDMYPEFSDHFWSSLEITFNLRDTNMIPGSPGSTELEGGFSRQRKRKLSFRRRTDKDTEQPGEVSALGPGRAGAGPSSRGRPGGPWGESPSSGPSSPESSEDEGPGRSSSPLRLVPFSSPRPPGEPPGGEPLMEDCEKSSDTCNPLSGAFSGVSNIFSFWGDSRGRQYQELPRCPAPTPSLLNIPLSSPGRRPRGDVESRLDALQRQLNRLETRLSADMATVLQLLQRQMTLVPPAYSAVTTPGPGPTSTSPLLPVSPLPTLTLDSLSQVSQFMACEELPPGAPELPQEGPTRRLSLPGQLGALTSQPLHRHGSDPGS
row,SMILES,"hERG current change (%, negative = inhibition) at 10uM [%]"
1,Cc1cc(C)c(OCCCCN2CCC(C)CC2)c(Br)c1,-72.7
2,COc1cc(C(=O)NCc2nnc(SCC(=O)N3CCOCC3)o2)cc(OC)c1OC,17.2
3,CCOC(=O)c1c(NC(=O)CSc2nnc(-c3ccccc3)n2CC)sc(C(C)=O)c1C,-31
4,CCc1ccc(NC(=O)Nc2ccc3c(c2)N(C)C(=O)CS3)cc1,7.64
5,COc1ccccc1N1CCN(C(=O)CCN2C(=O)c3cccc4cccc(c34)C2=O)CC1,15.5
6,Cc1ccc2c(c1)NC(=O)C(CC(=O)NCCCN1CCCCC1C)O2 (stereo not drawn),-4.68
7,CC(C)CN(CC(C)C)C(=O)c1cc2c(=O)n3ccccc3nc2s1,7.12
8,Cc1cc(C(=O)OCn2nnc3ccccc3c2=O)c(C)o1,-6.92
9,COc1ccc(C(CNC(=O)c2oc3ccc(F)cc3c2C)N2CCCCC2)cc1 (stereo not drawn),-59.9
10,COc1ccc(OC)c(CN2CCC(N3CCC(C(=O)NC4CC4)CC3)CC2)c1,-11.1
11,CCn1c(SCC(=O)Nc2ccc(OC)cc2)nc2nc3c(cc2c1=O)COC(C)(C)C3,-72.6
12,O=C(COC(=O)/C=C/c1ccc(Cl)cc1Cl)Nc1ccc2c(c1)OCCO2,18.5
13,O=C(c1ccco1)N1CCN(C(=O)C2CC(c3ccc(F)cc3)=NO2)CC1 (stereo not drawn),-72.5
14,O=c1oc2ccccc2c2c1ncn2-c1ccccc1,-11.8
15,CCOc1ccccc1CN1CCN(Cc2ccc3cccc(OC)c3n2)CC1CCO (stereo not drawn),-55.5
16,CSCC[C@H](NC(=O)OC(C)(C)C)c1nnc(SCc2ccccc2)o1,-51.3
17,CC(C(=O)N1CCC2(CC1)OCCO2)C1Sc2ccccc2NC1=O (stereo not drawn),6.9
18,COc1cc(CNCCO)cc(Cl)c1OCc1ccc(Cl)cc1Cl.Cl,-7.34
19,CCOc1ccc2nc3c(cc2c1)CN(CCOC)C(=NC)S3.Cl,11.2
20,COc1cccc(C(=O)Nc2c(C)n[nH]c2C)c1,-0.143
21,COc1ccc(N(CC(=O)NC(C)C)S(=O)(=O)c2ccc(NC(C)=O)cc2)cc1,2.29

row,SMILES,"hERG current change (%, negative = inhibition) at 10uM [%]"
1,COc1cccc(CCNC(=O)CCc2nnc(-c3ccc4c(c3)OCO4)o2)c1,-7.05
2,CCN1CC(CNCc2cn(-c3ccc(OC)cc3)nc2-c2ccccc2Cl)CC1=O (stereo not drawn),-24.4
3,O=C(c1cc2ccccc2o1)N(Cc1ccco1)Cc1cccs1,-35.4
4,Cc1ccc(CN2CCN(Cc3ccc(C)s3)CC2CCO)cc1 (stereo not drawn),-73.3
5,Nc1nc2n(n1)C(c1cccs1)CC(c1ccc(F)cc1)N2 (stereo not drawn),-33.9
6,Cc1nc2ccccc2c(=O)n1NC(=O)c1cccc(Cl)c1,13
7,COc1ccc(Nc2nnc(SCc3cc(=O)n4ccsc4n3)s2)cc1,-68.9
8,CC(O)CNc1nc2sc3c(c2c(=O)n1Cc1ccco1)CCCCC3 (stereo not drawn),4.61
9,COC(=O)c1cscc1NC(C)=O,20.7
10,CCn1c(CNc2ccc(F)cc2)nnc1SCC(=O)OC1CCCCC1,-51.7
11,CC1CC(C)CN(S(=O)(=O)c2ccc3c(c2)CC(C)N3C(=O)C2CCC2)C1 (stereo not drawn),4.7
12,COCCNC(=O)COc1ccc(N(C)S(=O)(=O)c2ccc3ccccc3c2)cc1,-62
13,Cn1c(=O)c(C(=O)COC(=O)c2cc(-c3ccco3)nc3ccccc23)c(N)n(Cc2ccccc2)c1=O,-12.2
14,COc1ccc(C(=O)c2c3ccc(C(F)(F)F)cc3[n+]([O-])n2CCC[NH3+])cc1.[Cl-],-73.3
15,C=CCNC(=O)c1c2c(nc3ccccc13)-c1ccccc1CC2,-46.4
16,Fc1ccc2[nH]c3c(NCCN4CCOCC4)ncnc3c2c1,-16.8
17,Br.Clc1ccc2nc(CN3CCCCC3)cn2c1,-32.7
18,C=C(C)CNC(=S)N/N=C1\CCCCc2ccccc21,-60.3
19,CC(=O)N/C(=N/c1nc(C)cc(C)n1)Nc1ccc(NC(C)=O)cc1,9.5
20,Cc1cc(C)c2nc(N3CCN(C(=O)c4cccs4)CC3)sc2c1,0.575
21,Cc1cc(C)c(CN2CCN(C(=O)Cn3ccc(NC(=O)OCc4ccccc4)nc3=O)CC2)c(C)c1,-5.55

row,SMILES,"hERG current change (%, negative = inhibition) at 10uM [%]"
1,CC(C)C[C@@H](CO)N1CCN(CCc2ccccc2)CCC1=O,-23
2,Cc1cc2cc(C#N)c(SCC(=O)Nc3nonc3C)nc2cc1C,-0.0959
3,CSCC(=O)N1CCCC(CNC(=O)c2ccc(-c3ccccc3)cc2)C1 (stereo not drawn),-28.5
4,CCN(CC)c1ccc(NC(=O)c2cccnc2)c(C)c1,26.9
5,Cc1ccc(C)c(-c2nnc(NC(=O)Cc3ccccc3)o2)c1,16.1
6,N=c1c(S(=O)(=O)c2ccc(Cl)cc2)cc2c(=O)n3ccccc3nc2n1Cc1ccco1,13.1
7,O=C(CCNC(=O)c1ccco1)Nc1ccc(Cl)c(C(F)(F)F)c1,-16.3
8,Cc1ccc(CN2CCN(Cc3cn[nH]c3C3CCCCC3)CC2CCO)cc1 (stereo not drawn),-62.9
9,Nc1nonc1-n1nnc(C(=O)N/N=C/c2ccc(OCc3ccccc3)cc2)c1CN1CCCCC1,7.17
10,OCC1(Cc2ccc(Cl)cc2)CCN(Cc2ccc(F)c(F)c2)CC1,-68.6
11,C=CCNCCCCOc1ccc(OCc2ccccc2)cc1.O=C(O)C(=O)O,-42.1
12,O=C(c1ccc(OC2CCN(Cc3ccccc3C(F)(F)F)CC2)cc1)N1CCCCC1,2.01
13,O=C(CN1C(=O)NC2(CCCCCCC2)C1=O)NCc1cccs1,7.8
14,CC1=C(C(=O)OCc2ccccc2)C(c2ccccc2[N+](=O)[O-])NC(=O)N1C (stereo not drawn),1.71
15,CCOc1ccccc1OCCCC(=O)N(CC)CC(=O)Nc1c(F)cccc1F,-1.78
16,COc1ccccc1N(CC(=O)NCCSCc1ccc(Cl)cc1)S(C)(=O)=O,-0.283
17,COc1cc(Cl)cc(C#N)c1OCC(=O)O,11
18,O=C(COC(=O)c1cccc(S(=O)(=O)N2CCc3ccccc32)c1)NCc1ccco1,21.5
19,COc1ccc(C(=O)CCN2CCN(c3ccc(OC)cc3)CC2)cc1,-73.1
20,COc1ccc(-n2c3c(c(=O)[nH]c2=O)C(NC(=O)c2ccncc2)(C(F)(F)F)C(=O)N3)cc1 (stereo not drawn),18.1
21,CCOCCCNC(=O)C(c1ccc(OC)cc1)N(Cc1ccc2c(c1)OCO2)C(=O)CNC(C)=O (stereo not drawn),15.3

row,SMILES,"hERG current change (%, negative = inhibition) at 10uM [%]"
1,Cc1cccc(OC2CCN(Cc3c(C(=O)N4CCCC4)nc4ccccn34)CC2)c1,-59.4
2,Cc1[nH]nc(-c2ccc(OCc3cnn(-c4ccccc4)c3)cc2O)c1Oc1ccc(F)cc1,22.6
3,O=c1c(C(c2ccc(Cl)cc2)c2c(O)nc3n(c2=O)CCCS3)c(O)nc2n1CCCS2,21.3
4,N#Cc1nc(-c2ccco2)oc1NCCCn1ccnc1,-19.7
5,CC(=O)CCc1ccc(OCC(O)CNCCOc2ccc(C)cc2)cc1 (stereo not drawn),-55.9
6,CCCn1c2c(c(O)c(C(=O)NC)c1=O)CCCC2,-6.66
7,CC(NCc1ccc(OCC(N)=O)cc1)C12CC3CC(CC(C3)C1)C2.Cl (stereo not drawn),-11.2
8,CC(C)[C@H](NC(=O)C1CCN(S(=O)(=O)c2ccc(F)cc2)CC1)C(=O)N1CCCCCC1,5.18
9,Cc1nc2c(-c3ccc(F)cc3)c(C)nn2c(C)c1CCC(=O)N1CCC2(CC1)OCCO2,-67.8
10,COc1cc(O)c(C(CCN2CCCCC2)c2ccc(N(C)C)cc2)c(OC)c1 (stereo not drawn),-8.43
11,CC(C)CCNC(=O)Cn1c(=O)oc2cc(S(=O)(=O)N3CC(C)CC(C)C3)ccc21 (stereo not drawn),13.3
12,Cc1ccc(S(=O)(=O)/C(C#N)=C/c2c(N3CCN(C)CC3)nc3c(C)cccn3c2=O)cc1,-67.5
13,CCN(Cc1ccccc1)S(=O)(=O)c1cc(C(=O)NCCCN(C)C)ccc1OC,-50.3
14,CCn1c2ccccc2c2cnc(N=CN(C)C)c(C#N)c21,-24
15,Cc1ccc(NC(=O)CC2C(=O)NCCN2C(=O)c2ccc(F)cc2)cc1 (stereo not drawn),-26.3
16,CCOC(=O)C(C(=O)Nc1cccc(C)c1)C1CCCCC1 (stereo not drawn),-6.99
17,O=C(COc1ccc(Cl)cc1)Nc1c(-c2cccs2)nc2ccccn12,-14.4
18,Oc1ccccc1CNc1nccs1,21.3
19,Cc1onc(-c2ccccc2Cl)c1C(=O)N1CCN(C(=O)c2ccco2)CC1,-16
20,CCN(CC(=O)NCc1cccs1)C(=O)/C=C/c1ccc(OC)c(OC)c1,-23.5
21,CCOC(=O)C1CCN(/C=C2/C(=O)NC(=S)N(c3cccc(OC)c3)C2=O)CC1,19.4
